Shown are actives, neighbours in structure and some others; about 28% of the full set was active somewhere.
CYP2C19 inh = inhibitors of human CYP2C19; P33261; CYP2C19 Supersomes, luciferin-H EGE luminescence, 30 min; inhibition, % at 5 µM; 96,000 compounds, 21% hits;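 active means CYP2C19 inhibition above a set limit at 5 µM in the primary screen, cut at about 50% in these data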;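 further: plate controls were negative control wells for no effect and 2.5 mM tranylcypromine positive control for full effect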
Target sequence (P33261 whole entry, looked up): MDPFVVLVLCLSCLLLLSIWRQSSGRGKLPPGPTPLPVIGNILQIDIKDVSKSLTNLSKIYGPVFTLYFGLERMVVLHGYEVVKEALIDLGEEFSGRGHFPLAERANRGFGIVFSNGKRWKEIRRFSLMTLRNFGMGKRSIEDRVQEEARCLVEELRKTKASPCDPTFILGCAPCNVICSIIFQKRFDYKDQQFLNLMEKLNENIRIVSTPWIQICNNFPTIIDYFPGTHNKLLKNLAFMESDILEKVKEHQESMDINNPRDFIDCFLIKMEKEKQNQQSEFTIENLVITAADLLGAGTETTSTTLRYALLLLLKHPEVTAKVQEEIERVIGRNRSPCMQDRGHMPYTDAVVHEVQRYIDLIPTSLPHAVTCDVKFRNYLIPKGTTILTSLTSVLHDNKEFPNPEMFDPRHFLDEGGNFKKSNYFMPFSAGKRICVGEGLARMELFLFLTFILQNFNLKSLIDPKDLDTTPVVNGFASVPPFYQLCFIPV
CD11b adhes enh = CD11b/CD18-fibrinogen binding enhancement | activation, % at 10 µM | K562 CD11b/CD18 adhesion to fibrinogen, ATPlite luminescence | 93,000 compounds, 0.07% hits | P05107+P11215;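 active means 10 µM primary screen giving 50% or more activity, confirmed by 40% or more on retest at that dose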
CYP2C19 activ = activators of human cytochrome P450 2C19 | P33261 | recombinant CYP2C19, luciferin-H EGE luminescence; hits give high values; 0 = fully inhibited enzyme, 1 = untreated enzyme | activation factor at 5 µM | 96,000 tested, under 10 active;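 active means activation factor of at least 2 at 5 µM in the primary screen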;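 further: 0 = wells with 2.5 mM tranylcypromine and 1 = vehicle-only wells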
Mac1 fbg inh = blocks human CD11b/CD18 adhesion to fibrinogen; K562 CD11b/CD18 adhesion to fibrinogen, ATPlite luminescence; Mn2+ added to activate the integrin; inhibition, % at 10 µM; 93,000 compounds, 0.54% hits; P05107+P11215;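 active means primary inhibition of 50% or more at 10 µM, then 40% or more on retest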
CYP2C9 act = increases human cytochrome P450 2C9 activity. activation factor at 5 µM. 96,000 compounds, 1.4% hits. recombinant CYP2C9, luciferin-H conversion, luminescence; hits give high values; factor 1 = untreated enzyme, 0 = blocked. AID 1024;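 active means activation factor of 2 or more for CYP2C9 at a 5 µM dose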;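 further: 0 = sulfaphenazole-blocked wells and 1 = vehicle-only wells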
CYP2C9 inhib = blocks human cytochrome P450 2C9. P11712. CYP2C9 Supersomes, luciferin-H conversion, luminescence. inhibition, % at 5 µM. 96,000 compounds, 20% hits. AID 777;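 active means blocking of liver enzyme CYP2C9 beyond about 50% at 5 µM, limit read from the data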
* = called active by the depositor; nt = not tested or not shown.

SMILES	CYP2C19 inh	CD11b adhes enh	CYP2C19 activ	Mac1 fbg inh	CYP2C9 act	CYP2C9 inhib
COc1ccc(-c2csc(-n3ncc(-c4cccs4)c3N)n2)cc1	6	-4	0.9	8	0.9	5
Cc1cccc(NC(NC(=O)c2cccnc2)C(Cl)(Cl)Cl)c1 (stereo unspecified)	48	nt	0.5	nt	0.2	83*
O=C(Oc1ccc(Br)cc1C(=S)N1CCCCC1)c1cc([N+](=O)[O-])cc([N+](=O)[O-])c1	62*	-2	0.4	2	1	0
CCCCCN(C(=O)NC(=O)Nc1ccccc1C)S(=O)(=O)c1ccccc1	nt	-1	nt	-12	nt	nt
O=C(CC(=O)N/N=C\c1c(Cl)cccc1Cl)NCc1ccccc1	86*	nt	0.1	nt	0.6	41
CC(C)N1CC=C2C(C#N)=C(N)C(C#N)(C#N)[C@H](c3ccoc3)[C@H]2C1	24	0	0.8	-14	0.9	6
c1ccc(Oc2cccc(OCCn3cncn3)c2)cc1	95*	1	0.1	-24	0.3	68*
O=C(c1ccc(=O)n(Cc2ccc(Cl)c(Cl)c2)c1)N1CCOCC1	38	nt	0.6	nt	0.8	24
CCSc1nc(C)cc(Oc2ccc(=O)n(C)n2)n1	11	-3	0.9	-15	1	0
COCc1cc(C)nc(SCC(=O)N2CCC(C)CC2)c1C#N	49	0	0.5	19	0.9	7
Cc1ccc2c(CN3CCN(S(=O)(=O)c4ccc5c(c4)OCCO5)CC3)cc(=O)oc2c1C	71*	-2	0.3	14	0.3	70*
O=C(O)CC(CP(=O)(c1ccccc1)c1ccccc1)C(=O)O (stereo unspecified)	-12	-1	1.1	2	1.2	-18
Cc1ccc(S(=O)(=O)N2CCC(C(=O)Nc3ccccc3N3CCCCC3)CC2)cc1	80*	0	0.2	65	0.1	87*
Cc1ccc(-c2nn(CC(=O)Nc3cccnc3)c(=O)c3ccccc23)cc1	16	1	0.8	-5	0.2	81*
O=C(NCCN1CCOCC1)C1CC(=O)N(c2ccc(F)c(Cl)c2)C1 (stereo unspecified)	2	-2	1	5	1.1	-15
COc1cc(C2C(C#N)=C(N)Oc3n[nH]c(-c4ccncc4)c32)cc(OC)c1OC (stereo unspecified)	18	nt	0.8	nt	0.9	10
Cc1ccc(NC(=O)CSc2n[nH]c(-c3ccncc3)n2)cc1	62*	-1	0.4	0	0.1	94*
CC1CCCC(C)N1CC(O)COc1ccc(Cl)cc1 (stereo unspecified)	25	-3	0.7	8	1.1	-10
CC12CC(NC(=O)N1c1cccc(C(=O)NCc3ccc4c(c3)OCO4)c1)c1cc(Cl)ccc1O2 (stereo unspecified)	59*	0	0.4	-12	0.2	79*
CCN(c1ccc(NC(=O)COC(=O)CCC(=O)c2ccc(F)cc2)cc1)C(C)C	63*	-4	0.4	0	0.8	23
Cc1noc(/C=C/N(C)C)c1S(=O)(=O)N1CCCC(C(=O)NCc2ccccc2Cl)C1 (stereo unspecified)	24	2	0.8	0	0.2	78*
CSc1cccc(NC(=O)CSc2ccc(Cl)cc2)c1	61*	1	0.4	17	1	5
CCOC(=O)COc1c(OC)cc(Cl)cc1C1NC(=O)NC(C)=C1C(C)=O (stereo unspecified)	65*	0	0.4	7	0.3	70*
CC1NC(=O)N(C)C2NC(=O)N(C)C(c3ccccc3)C12 (stereo unspecified)	-1	-3	1	-11	1	0
Cc1cc(C)c2c(CC(=O)N(CCC#N)Cc3cccnc3)coc2c1	51*	6	0.5	-5	1.3	-25
Cn1cccc1Cc1nnc(SCC(=O)NCc2ccco2)n1-c1ccc(F)cc1	75*	3	0.2	-8	0.9	8
CCOC(=O)c1[nH]nc2c1C(=O)N(Cc1ccccc1)C2=O	34	-3	0.7	25	0.8	20
Cc1ccc(NC(=O)c2ccc3c(c2)OCCO3)cc1S(=O)(=O)Nc1cccc(Cl)c1	nt	-6	nt	98	nt	nt
Cc1ccccc1-n1c(SCc2cccc(F)c2)nc2[nH]ncc2c1=O	nt	2	nt	3	nt	nt

Screening results (PubChem)
